Most compounds without a hit are left out; they make up all but 2.8% or so of the library.
PP5 primary: PP5 (human) phosphatase inhibition | P53041 | AID 1987 | hit rate 0.18% among 320,000 | purified PP5c, OMFP substrate fluorescence | inhibition, % at 6.7 µM;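 active = inhibition above the campaign's mean inhibition across all tested compounds plus 3 SD, cut at about 9.5% in these data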;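 also: 0% = DMSO only and 100% = 100 µM cantharidin control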
Target sequence (P53041 whole entry, looked up): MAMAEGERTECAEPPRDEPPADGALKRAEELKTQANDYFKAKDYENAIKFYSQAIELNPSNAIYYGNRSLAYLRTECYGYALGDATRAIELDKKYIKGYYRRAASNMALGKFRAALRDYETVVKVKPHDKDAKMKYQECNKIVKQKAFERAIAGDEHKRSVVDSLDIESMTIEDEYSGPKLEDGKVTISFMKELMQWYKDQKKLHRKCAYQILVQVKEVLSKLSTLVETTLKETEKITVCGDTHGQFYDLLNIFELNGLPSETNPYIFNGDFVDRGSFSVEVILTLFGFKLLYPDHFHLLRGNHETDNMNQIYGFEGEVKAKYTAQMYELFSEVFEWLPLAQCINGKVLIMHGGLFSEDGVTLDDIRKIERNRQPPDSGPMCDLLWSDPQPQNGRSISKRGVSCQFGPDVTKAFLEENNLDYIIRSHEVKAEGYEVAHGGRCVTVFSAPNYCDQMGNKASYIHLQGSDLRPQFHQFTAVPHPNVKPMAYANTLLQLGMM
JMJD2C inh: human JMJD2C demethylase inhibition | Q9H3R0 | hit rate 0.069% among 330,000 | inhibition, % at 2.35 µM | GST-JMJD2C(1-420) H3K9me3 demethylation, DELFIA europium | AID 2099;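 active = more than half of a compound's replicate wells show inhibition beyond 50%, single wells judged on their own value; inconclusive = some, but no more than half, of replicates pass 50% inhibition; inactive = no replicate passes 50% inhibition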;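 also: signal counts dimethyl H3K9 product captured on neutravidin plate; 0% = median of DMSO wells and 100% = 0.3 times that DMSO median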
NR1D1 modulator: modulators of human Rev-erb alpha DNA binding | hit rate 0.79% among 370,000 | activity, % at 10 µM | P20393 | Rev-erbα–FITC-DNA binding, fluorescence polarization, 90 min | AID 1259318;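 active = activity above about 14%, limit read from the data; passing the limit was not always enough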;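 also: 0% = DMSO wells with 35 nM protein and 100% = DMSO wells with 750 nM protein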
KLK7 zymogen act: proKLK7 (human) activation, primary screen | P49862 | purified proKLK7, EDANS-DABCYL substrate fluorescence; 100% is mature enzyme control, 0% vehicle | activation, % at 7 µM | hit rate 0.9% among 370,000 | AID 652039;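 active = activation above the mean of all tested compounds plus 3 SD, computed per campaign excluding outliers beyond control limits, cut at about 13% in these data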
PP1 inh: blocks human PP1-alpha phosphatase, a PP5 counter-screen | P62136 | purified PP1alpha, OMFP fluorescence | inhibition, % at 6.7 µM | hit rate 0.9% among 320,000;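 active = inhibition above the mean inhibition of all tested compounds plus 3 SD, computed separately for each screening campaign, cut at about 15% in these data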
PG9 Ab binder: small molecules binding HIV-1 gp120 antibody PG9; AID 624416; hit rate 0.43% among 360,000; inhibition, % at 6.7 µM; TR-FRET gp120-PG9 antibody binding; in the data active = inhibition above about 8.5%
PP1 confirm: human PP1 phosphatase inhibition, confirmation; shares compounds with PP1 inh; purified PP1alpha, OMFP substrate fluorescence; inhibition, % at 6.7 µM; hit rate 52% among 1,900; AID 2358;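 active = mean PP1 inhibition above a set limit taken from the earlier primary screen, cut at about 15% in these data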
PP5 counter: inhibits human PP5 phosphatase in PP1 counter-screen; shares compounds with PP1 inh; purified PP5c, OMFP fluorescence; inhibition, % at 6.7 µM; hit rate 4% among 1,900; AID 2360;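 active = mean PP5 inhibition over triplicate wells above about 9.5% taken from the earlier PP1 screen, limit read from the data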
An asterisk follows results filed as active; ? = inconclusive; nt = not tested or not shown.

SMILES	PP5 primary	JMJD2C inh	NR1D1 modulator	KLK7 zymogen act	PP1 inh	PG9 Ab binder	PP1 confirm	PP5 counter
CCOC(=O)C1(Cc2ccccc2C)CCCN(C(=O)c2ccc(OC)o2)C1 (stereo not drawn)	4	-3	-5	0	26*	-1	-2	-2
CC(C)Cn1c(N)c(C(=O)COC(=O)/C=C/c2ccccc2)c(=O)n(C)c1=O	3	-14	-6	1	37*	0	0	-1
COc1ccc(Nc2nnc(Cc3ccc(Cl)cc3)c(=O)[nH]2)c(OC)c1	1	2	0	0	0	-1	nt	nt
O=C(O)c1n[nH]c2c1CC(C1CCCCC1)CC2 (stereo not drawn)	3	-7	-4	-1	19*	-1	8	0
COc1ccc2c(Cl)c(C(=O)NCCCn3ccnc3)sc2c1Cl	-3	0	-21	-3	18*	1	3	-4
COc1ccc(CCn2c(=N)c(C(=O)NCc3ccco3)cc3c(=O)n4ccccc4nc32)cc1OC	nt	nt	-32	-2	nt	2	nt	nt
CC(=O)NCc1ccc(OCCCN2CCC(C(O)(c3ccccc3)c3ccccc3)CC2)cc1	nt	nt	-6	0	nt	2	nt	nt
O=C(COC(=O)/C=C/c1ccc(F)cc1)Nc1nnc(-c2ccccc2)o1	4	-2	-1	0	18*	0	28*	-8
C=CCn1c2ccccc2c(=O)c2cc(C#Cc3ccccn3)ccc21	2	8	-1	-99	5	0	nt	nt
CCOP(=O)(OCC)C(NC(=O)Nc1ccc(Cl)cc1)C(N)=O (stereo not drawn)	1	0	0	-1	2	3	nt	nt
CCCCCCCCCC[N+](C)(C)CC/C=C1/c2ccccc2Sc2ccc(Cl)cc21	8	9	nt	nt	41*	nt	11	6
C#CCOCCOCCOCCNc1nc(N2CCN(C(=O)[C@H](Cc3cc4ccccc4[nH]3)n3cc([C@@H](N)C(C)CC)nn3)CC2)nc(N2CCN(C(=O)[C@H](Cc3cc4ccccc4[nH]3)n3cc([C@@H](N)Cc4ccc(O)cc4)nn3)CC2)n1 (stereo partly drawn)	8	12	nt	nt	84*	nt	78*	5
Cc1cc(=O)oc2cc(OCC(=O)N3CCc4ccccc4C3)ccc12	2	0	1	0	-2	0	nt	nt
CC1(C)Cc2nc3sc4c(=O)n(CC(N)=O)cnc4c3cc2CO1	1	-5	-2	0	-2	-1	nt	nt
COc1ccc(C(=O)NCC(=O)Nc2ccc(-c3ccccc3)cc2)cc1	-2	1	-8	0	20*	2	33*	-3
Cn1cccc1C(=O)Nc1nc(-c2ccccn2)cs1	6	136	-9	0	32*	0	41*	1
COc1ccc(CCNc2ccc(C(CC(N)=O)NC(=O)Cc3ccc(Br)cc3)cc2[N+](=O)[O-])cc1 (stereo not drawn)	-5	-3	2	0	18*	0	26*	-3
CC1(C)O[C@@H]2CC3C4CCC5=CC(=O)CCC5(C)[C@]4(F)C(O)CC3(C)[C@]2(C(=O)CCl)O1 (stereo partly drawn)	nt	nt	-2	nt	nt	nt	nt	nt
Cc1cccc(CN[C@@H]2CC[C@@]34CCCN3C(=O)CCC[C@H]4C2)c1	nt	nt	0	nt	nt	nt	nt	nt
CN(C)c1nc(OCCOC(=O)COc2ccc(Cl)cc2Cl)nc(N(C)C)n1	2	9	0	-1	1	0	nt	nt
C#CCOCCOCCOCCNc1nc(N2CCOCC2)nc(N2CCN(C(=O)[C@H](CCC(=O)O)n3cc(C(N)CC(C)C)nn3)CC2)n1 (stereo partly drawn)	nt	nt	-2	nt	nt	nt	nt	nt
CCN1/C(=C/C=C/C=C/C=C/c2sc3ccccc3[n+]2CC)Sc2ccccc21	-2	4	-9	0	20*	6	39*	0
C#CCOCCOCCOCCNc1nc(N2CCN(C(=O)[C@H](Cc3cc4ccccc4[nH]3)n3cc([C@@H](N)CC(C)C)nn3)CC2)nc(N2CCN(C(=O)[C@H](Cc3cc4ccccc4[nH]3)n3cc([C@@H](N)CC(C)C)nn3)CC2)n1	7	-10	nt	nt	43*	nt	-8	2
NC(=O)CC(NC(=O)Cc1ccc(Br)cc1)c1ccc(NCCc2ccccc2F)c([N+](=O)[O-])c1 (stereo not drawn)	3	-3	4	1	24*	-1	25*	-1
COC(=O)[C@@H](Cc1ccccc1)N[C@H](/C=C/c1ccccc1)[C@@H](O)Cc1ccccc1	nt	nt	0	0	nt	0	nt	nt
SMILES	PP5 primary	JMJD2C inh	NR1D1 modulator	KLK7 zymogen act	PP1 inh	PG9 Ab binder	PP1 confirm	PP5 counter
Cc1cccn2c(=O)c3cc(C(=O)N4CCCC(C)C4)sc3nc12 (stereo not drawn)	0	3	-2	1	-4	-2	nt	nt
COc1ccc(C(CNC(=O)c2ccc(-c3ccccc3)cc2)N(C)C)cc1OC (stereo not drawn)	2	2	2	-1	43*	0	-2	1
COc1ccc(-n2c(SCC(=O)Nc3sc4c(c3C#N)CCCC4)nnc2-c2ccccc2OC)cc1	3	1	-3	-1	18*	0	4	-1
COc1c(N2CCN(C(=S)NC3CC4CCC3C4)C(C)C2)c(F)cc2c(=O)c(C(=O)O)cn(C3CC3)c12 (stereo not drawn)	-1	-11	-3	3	21*	-1	38*	-5
COC(=O)C1=COC(C)C2CN3CCc4c([nH]c5ccccc45)C3CC12 (stereo not drawn)	5	?	1	3	20*	-6	-3	18*
COc1ccc(OC)c(NC(=O)Nc2cc(NC(=O)Nc3cc(OC)ccc3OC)c(C)nc2C)c1	-2	7	-1	1	13	-1	nt	nt
Cc1ccccc1Nc1nnc(SCC(=O)NC(=O)NCc2ccco2)s1	1	-1	-18	0	26*	3	7	-3
CCOC(=O)c1sc(N)c(C(=O)OCC)c1COC(=O)C1CC(=O)N(Cc2ccco2)C1 (stereo not drawn)	1	4	-3	0	0	-4	nt	nt
COC(=O)CCC(=O)OC1(C)C(=O)C2=CN(C3CCCC3)C(c3ccc(OC)cc3)=CC2=C(Br)C1=O (stereo not drawn)	9.7*	0	4	2	17*	0	15	35*
Cc1ccc(-c2cc(C(=O)N3CCCc4ccccc43)no2)cc1	5	7	4	0	0	1	nt	nt
c1ccc(-c2nc(N3CCOCC3)c3ccccc3n2)nc1	4	7	0	0	0	1	nt	nt
CC(C)(C)c1cc(NCCCn2ccnc2)n2ncc(-c3ccccc3)c2n1	2	0	5	-3	21*	-1	14	3
CCN(CC)c1ccc(NC(=O)CSc2nnc(SCc3ccc(Cl)cc3)s2)cc1	nt	nt	0	0	nt	nt	nt	nt
Cc1cccc(N2CSC3=C(C#N)C(c4ccc(C)o4)CC(=O)N3C2)c1 (stereo not drawn)	5	-11	nt	nt	20*	nt	16*	3
